This is part of a sample that, as a whole, favours compounds with a hit. Of some 83,000 tested, about 20% had one in any assay.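 The endpoint reported here, percent growth, reads 100 for growth as untreated, 0 for no net growth and -100 for all cells dead.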 Active and inactive are the calls of the source. How the source made its calls: active means growth percent below 10; inactive means the rest.
Assays:
Assay in all cases: NCI-60 one-dose screen, 48 h (100 = growth as untreated, 0 = no growth, -100 = all killed)
Conditions in all cases: 10 µM
NCI-H23 lung = test system: NCI-H23 lung
NCI-H226 lung = test system: NCI-H226 lung
NCI-H322M lung = test system: NCI-H322M lung
HOP-62 NSCLC = test system: HOP-62 NSCLC
NCI-H460 lung = test system: NCI-H460 lung
HOP-92 NSCLC = test system: HOP-92 NSCLC
NCI-H522 lung = test system: NCI-H522 lung
A549/ATCC NSCLC = test system: A549/ATCC NSCLC
786-0 renal = test system: 786-0 renal
COLO 205 colon = test system: COLO 205 colon

Measured: growth

COc1cc(OC)cc(-c2ccc(-c3ccc(C(=N)N)cn3)o2)c1
inactive: NCI-H23 lung 61.6% | NCI-H226 lung 60.7%
active: NCI-H322M lung 2.03% | HOP-62 NSCLC 6.78% | NCI-H460 lung -76.6% | HOP-92 NSCLC -21.8% | NCI-H522 lung -50.7% | A549/ATCC NSCLC 4.73% | 786-0 renal -40.2% | COLO 205 colon -56.9%

CC(C)C(C)C(N)C(=O)O (stereo not given)
inactive: NCI-H23 lung 97.8% | NCI-H226 lung 102% | NCI-H322M lung 99% | HOP-62 NSCLC 89.9% | NCI-H460 lung 109% | HOP-92 NSCLC 86.8% | NCI-H522 lung 91.2% | A549/ATCC NSCLC 104% | 786-0 renal 92.8% | COLO 205 colon 108%

CCOC(=O)Cn1nnc(-c2ccc(OCc3ccccc3F)cc2)n1
inactive: NCI-H23 lung 89% | NCI-H226 lung 103% | NCI-H322M lung 98.7% | HOP-62 NSCLC 87.1% | NCI-H460 lung 102% | HOP-92 NSCLC 75.5% | NCI-H522 lung 52.3% | A549/ATCC NSCLC 90.8% | 786-0 renal 97.2% | COLO 205 colon 103%

COc1ccc(C2=Cc3ccc(OC(C)=O)cc3OC2)cc1
inactive: NCI-H23 lung 95.9% | NCI-H226 lung 91.1% | NCI-H322M lung 92.3% | HOP-62 NSCLC 109% | NCI-H460 lung 103% | HOP-92 NSCLC 91.8% | NCI-H522 lung 75.4% | A549/ATCC NSCLC 88.3% | 786-0 renal 100% | COLO 205 colon 110%

CNC(=S)Sc1ccc([N+](=O)[O-])cc1[N+](=O)[O-]
inactive: NCI-H23 lung 83.5% | NCI-H226 lung 78.9% | NCI-H322M lung 99.1% | HOP-62 NSCLC 83% | NCI-H460 lung 102% | HOP-92 NSCLC 23.6% | A549/ATCC NSCLC 80.8% | 786-0 renal 93.9%
active: NCI-H522 lung -57.7% | COLO 205 colon -35.1%

CC(=O)n1nc(C(=O)OC(C)(C)C)c2cc(F)c(F)cc21
inactive: NCI-H23 lung 101% | NCI-H226 lung 105% | NCI-H322M lung 102% | HOP-62 NSCLC 99% | NCI-H460 lung 102% | HOP-92 NSCLC 83% | NCI-H522 lung 83.2% | A549/ATCC NSCLC 95.9% | 786-0 renal 97.5% | COLO 205 colon 103%

CCCCCCCC/C=C/CCCCCCCCC1=NCCN1CCO
inactive: NCI-H23 lung 76.5% | NCI-H226 lung 86.9% | NCI-H322M lung 55.5% | HOP-62 NSCLC 75.9% | NCI-H522 lung 76.7% | A549/ATCC NSCLC 77.5% | 786-0 renal 75% | COLO 205 colon 70.7%
active: NCI-H460 lung -34% | HOP-92 NSCLC -5.31%

Cn1c(=O)c2[nH]c(C(O)c3ccc(Cl)cc3)nc2n(C)c1=O (stereo not given)
inactive: NCI-H23 lung 98.8% | NCI-H226 lung 103% | NCI-H322M lung 111% | HOP-62 NSCLC 94.7% | NCI-H460 lung 100% | HOP-92 NSCLC 76.1% | NCI-H522 lung 96.7% | A549/ATCC NSCLC 96.3% | 786-0 renal 98.6% | COLO 205 colon 102%

COc1ccc(C2C=C(c3ccc(Cl)cc3)N=C3SC=CN32)c(Br)c1 (stereo not given)
inactive: NCI-H23 lung 71.6% | NCI-H226 lung 81.4% | NCI-H322M lung 112% | HOP-62 NSCLC 87.3% | NCI-H460 lung 76.7% | HOP-92 NSCLC 76.2% | NCI-H522 lung 65.5% | A549/ATCC NSCLC 56.8% | 786-0 renal 89.6% | COLO 205 colon 70.4%

COc1ccc2c(=O)cc(C(Cl)(Cl)Cl)oc2c1
active: NCI-H23 lung -18.4% | NCI-H226 lung -29.2% | NCI-H322M lung -17.6% | HOP-62 NSCLC -14.8% | NCI-H460 lung -7.69% | HOP-92 NSCLC -26.1% | NCI-H522 lung -51.7% | A549/ATCC NSCLC -0.889% | 786-0 renal 8.97% | COLO 205 colon -88.4%

Cc1ccc([P+](Cc2ccc([N+](=O)[O-])cc2)(c2ccc(C)cc2)c2ccc(C)cc2)cc1
inactive: NCI-H23 lung 41% | NCI-H226 lung 80.6% | NCI-H322M lung 69.3% | HOP-62 NSCLC 70.8% | NCI-H460 lung 60.5% | A549/ATCC NSCLC 81% | 786-0 renal 82.4%
active: HOP-92 NSCLC -19.6% | NCI-H522 lung 0.971% | COLO 205 colon 7.68%

COc1cccc(C(=O)NNc2nc(N3CCOCC3)nc(N3CCN(C(c4ccccc4)c4ccccc4)CC3)n2)c1
inactive: NCI-H23 lung 84.2% | NCI-H226 lung 83.6% | NCI-H322M lung 82.8% | HOP-62 NSCLC 82.2% | NCI-H460 lung 87.8% | HOP-92 NSCLC 70.3% | NCI-H522 lung 86.6% | A549/ATCC NSCLC 62.4% | 786-0 renal 86.6% | COLO 205 colon 75.4%

COc1ccc(OC)c([N+](=O)[O-])c1C=O
inactive: NCI-H23 lung 107% | NCI-H226 lung 92% | NCI-H322M lung 101% | HOP-62 NSCLC 78.2% | NCI-H460 lung 108% | HOP-92 NSCLC 91.1% | NCI-H522 lung 76.9% | A549/ATCC NSCLC 101% | 786-0 renal 110% | COLO 205 colon 124%

Nc1nc2c(ncn2C2OC3COP(=O)(O)OC4C(COP(=O)(O)OC2C3O)OC(n2cnc3c(N)ncnc32)C4O)c(=O)[nH]1 (stereo not given)
inactive: NCI-H23 lung 106% | NCI-H226 lung 75.6% | NCI-H322M lung 105% | HOP-62 NSCLC 94% | NCI-H460 lung 108% | HOP-92 NSCLC 109% | NCI-H522 lung 103% | A549/ATCC NSCLC 109% | 786-0 renal 103% | COLO 205 colon 98.1%

CC(C)CCN(CCCNc1c2c(nc3cc(Cl)ccc13)CCCC2)CCC(C)C
inactive: NCI-H23 lung 62.3% | NCI-H226 lung 53.8% | NCI-H322M lung 75% | HOP-62 NSCLC 77.9% | NCI-H460 lung 55.7% | HOP-92 NSCLC 12.3% | NCI-H522 lung 82.1% | A549/ATCC NSCLC 85.4% | 786-0 renal 80.1% | COLO 205 colon 32.6%

CCCCCCCCCCCC(c1ccccc1)N(C)C (stereo not given)
inactive: NCI-H23 lung 102% | NCI-H226 lung 97.2% | NCI-H322M lung 103% | HOP-62 NSCLC 119% | NCI-H460 lung 105% | HOP-92 NSCLC 74.2% | NCI-H522 lung 103% | A549/ATCC NSCLC 97.5% | 786-0 renal 104% | COLO 205 colon 101%

O=[N+]([O-])C1CC2C=CC1C2 (stereo not given)
inactive: NCI-H23 lung 100% | NCI-H226 lung 94.9% | NCI-H322M lung 91.1% | HOP-62 NSCLC 93.3% | NCI-H460 lung 108% | HOP-92 NSCLC 110% | NCI-H522 lung 101% | A549/ATCC NSCLC 92.3% | 786-0 renal 90.4% | COLO 205 colon 115%

Cn1cnc([N+](=O)[O-])c1Sc1nnc(-c2ccccc2)c(-c2ccccc2)n1
inactive: NCI-H23 lung 79.5% | NCI-H226 lung 77.1% | NCI-H322M lung 102% | HOP-62 NSCLC 97.3% | NCI-H460 lung 113% | HOP-92 NSCLC 71.1% | NCI-H522 lung 85.4% | A549/ATCC NSCLC 114% | 786-0 renal 85.4% | COLO 205 colon 90.2%

CCOC(=O)CNC(=O)Nc1ccc(Oc2ccc(NC(=O)NCC(=O)OCC)cc2)cc1
inactive: NCI-H23 lung 104% | NCI-H226 lung 98.8% | NCI-H322M lung 96.3% | HOP-62 NSCLC 96.1% | NCI-H460 lung 101% | HOP-92 NSCLC 92.2% | NCI-H522 lung 96.2% | A549/ATCC NSCLC 90.6% | 786-0 renal 105% | COLO 205 colon 105%

O=C(COc1ccc(Cl)cc1Cl)Oc1coc(CSc2nc3ccccc3s2)cc1=O
inactive: NCI-H23 lung 94.5% | NCI-H226 lung 93.8% | NCI-H322M lung 114% | HOP-62 NSCLC 107% | NCI-H460 lung 101% | HOP-92 NSCLC 110% | NCI-H522 lung 74.8% | A549/ATCC NSCLC 27.8% | 786-0 renal 113% | COLO 205 colon 114%

CCOC(=O)c1cc2c(n1Cc1cccc(OC)c1)-c1oncc1CC2
active: NCI-H322M lung -0.987% | COLO 205 colon 9.01%
inactive: NCI-H23 lung 48.9% | NCI-H226 lung 50% | HOP-62 NSCLC 37.8% | NCI-H460 lung 10% | HOP-92 NSCLC 30.5% | NCI-H522 lung 13.7% | A549/ATCC NSCLC 42.6% | 786-0 renal 36.5%

COc1ccc(Nc2nc(NCc3ccccc3)c3ccccc3n2)cc1
inactive: NCI-H23 lung 77.3% | NCI-H322M lung 41.1% | NCI-H522 lung 50.1% | A549/ATCC NSCLC 21.9% | 786-0 renal 33.9% | COLO 205 colon 43.6%
active: NCI-H226 lung 6.99% | HOP-62 NSCLC -48% | NCI-H460 lung 3.09% | HOP-92 NSCLC -4.85%

C=CCN1C(=O)/C(=C\c2ccc3c(c2)CCC3)SC1=S
active: NCI-H522 lung -22.1%
inactive: NCI-H23 lung 90.3% | NCI-H226 lung 96.7% | NCI-H322M lung 106% | HOP-62 NSCLC 76.3% | NCI-H460 lung 107% | HOP-92 NSCLC 91.5% | A549/ATCC NSCLC 105% | 786-0 renal 104% | COLO 205 colon 109%

Cc1noc(C)c1-c1ccc2nc(NC(=O)[C@H]3CCN(C#N)C3)cn2c1
inactive: NCI-H23 lung 76.1% | NCI-H226 lung 91.1% | NCI-H322M lung 99.3% | HOP-62 NSCLC 92.8% | NCI-H460 lung 98.7% | HOP-92 NSCLC 67.3% | NCI-H522 lung 25.2% | A549/ATCC NSCLC 94.6% | 786-0 renal 78.6% | COLO 205 colon 82.6%

COc1cc(-c2nc3ccc(C)cc3[nH]2)ccc1OCC(=O)N=Nc1c(O)[nH]c2ccccc12
active: NCI-H23 lung -17.5% | NCI-H322M lung -33.9% | HOP-62 NSCLC -49.4% | NCI-H460 lung -70.5% | HOP-92 NSCLC -12.7% | NCI-H522 lung -63.5% | A549/ATCC NSCLC 8.54% | 786-0 renal -93.5% | COLO 205 colon -37.8%
inactive: NCI-H226 lung 112%

Nc1ncc(-c2ccc(C(F)(F)F)cc2)c(NC2CCCCCC2)n1
inactive: NCI-H23 lung 11.9% | NCI-H226 lung 39.6% | NCI-H322M lung 66.7% | HOP-62 NSCLC 57.7% | NCI-H460 lung 44.9% | A549/ATCC NSCLC 18.6% | 786-0 renal 51.3% | COLO 205 colon 38.5%
active: HOP-92 NSCLC -12.1% | NCI-H522 lung -6.45%

Cc1ccc(S(=O)(=O)N2CCc3ccccc3CC2)cc1
inactive: NCI-H23 lung 54.5% | NCI-H226 lung 54.3% | NCI-H322M lung 99% | HOP-62 NSCLC 97.9% | NCI-H460 lung 90.8% | HOP-92 NSCLC 71.9% | NCI-H522 lung 74.1% | A549/ATCC NSCLC 72.1% | 786-0 renal 79.3% | COLO 205 colon 81%

CCOC(=O)c1ccc(NC(=O)Nc2nncs2)cc1
active: NCI-H226 lung -21.3% | NCI-H460 lung 7.58% | NCI-H522 lung 7.15% | COLO 205 colon -25.9%
inactive: NCI-H23 lung 21.9% | NCI-H322M lung 43.2% | HOP-62 NSCLC 26.4% | HOP-92 NSCLC 58.2% | A549/ATCC NSCLC 19.4% | 786-0 renal 35.4%

— PubChem BioAssay (NCI)
